Nrf2 ARE act: Nrf2 pathway activation; AREc32 ARE-luciferase reporter (MCF7-derived line), luminescence, 24 h; Potency, µM (series often up to 46.1 µM), hits mostly activators; actives 0.31% (n = 410,000); note: nearly all actives have a fitted effect of over 65% in size
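AREc32 cells carrying an ARE-driven firefly luciferase, 1000 cells/well in OPTI-MEM with 5% FBS, dosed after overnight attachment and incubated 24 hr at 37 deg C. Steady-Glo luminescence read after 30 min at RT.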
Nrf2 inh: blocks Nrf2 signaling | actives 2.1% (n = 360,000) | A549 ARE-Fluc reporter, luciferase luminescence, 18-24 h | Potency, µM (series often up to 46 µM), hits mostly inhibitors; note: nearly all actives have a fitted effect of over 60% in size
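A549 ARE_Fluc cells, 5000/well, 5% FBS OPTI-MEM; compounds in dose-response, 18-24 h at 37 °C/5% CO2; CellTiter-Fluor viability read (Ex 405/Em 525), then BugLite luciferase luminescence = Nrf2 activity.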
TrxR1 inh: blocks rat thioredoxin reductase 1 | actives 1% (n = 390,000) | O89049 | Potency, µM (titrated, usually from 114 µM), most hits filed as inhibitors | recombinant rTrxR1, NADPH fluorescence consumption, selenite substrate; note: nearly all actives have a fitted effect of over 65% in size
Target sequence (O89049 whole entry, looked up): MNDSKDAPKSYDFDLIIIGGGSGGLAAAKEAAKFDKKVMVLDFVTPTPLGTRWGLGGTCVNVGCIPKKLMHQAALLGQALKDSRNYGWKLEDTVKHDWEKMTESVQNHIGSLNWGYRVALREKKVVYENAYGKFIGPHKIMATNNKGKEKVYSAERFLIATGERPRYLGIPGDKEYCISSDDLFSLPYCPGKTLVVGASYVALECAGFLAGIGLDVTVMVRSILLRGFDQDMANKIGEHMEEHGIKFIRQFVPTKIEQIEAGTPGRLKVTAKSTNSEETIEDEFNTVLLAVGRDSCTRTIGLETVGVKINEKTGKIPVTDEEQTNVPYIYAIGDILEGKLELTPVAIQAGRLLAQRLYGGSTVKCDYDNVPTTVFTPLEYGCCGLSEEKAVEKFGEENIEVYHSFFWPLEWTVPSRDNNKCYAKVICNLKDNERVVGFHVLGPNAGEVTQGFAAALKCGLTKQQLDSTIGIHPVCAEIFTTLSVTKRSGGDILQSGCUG
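Rat TrxR1 (90 nM in the dispensed reagent) was pre-reduced with 400 uM NADPH for 5 min at room temperature, then incubated with compound for 15 min. After 400 uM selenite was added, NADPH fluorescence (Ex 340/Em 450 nm) was followed for 8 min.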
A549 tox: counter-screen for Nrf2 inhibitors: cytotoxicity in A549 cells; A549 ARE-Fluc cells, CellTiter-Fluor viability, 18-24 h; Potency, µM (top dose mostly 46 µM), actives largely listed as inhibitors; actives 0.16% (n = 390,000); AID 504648
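A549 ARE-Fluc cells in 5% FBS OPTI-MEM, 5000 cells/well, rested 2 h then exposed to compounds in concentration-response for 18-24 h at 37 °C. Viability by CellTiter-Fluor fluorescence (Ex 405/Em 525) after 30 min; luciferase luminescence (BugLite, 15 min, RT) read afterwards.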
TrxR1 substrate: substrates of rat thioredoxin reductase 1 | O89049 | purified TrxR1 substrate turnover, NADPH consumption readout | Potency, µM (top dose mostly 114 µM) | actives 0.01% (n = 390,000); note: nearly all actives have a fitted effect of over 50% in size
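Rat TrxR1, dispensed at 90 nM, was prereduced with 400 uM NADPH (final) for 5 min at ~22 deg C, then incubated with compound 15 min before 400 uM selenite. A first-read NADPH fluorescence drop versus no-compound background flagged substrates.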
GALK inh: galactokinase (human) inhibition | Purified GALK, Kinase-Glo residual ATP luminescence | Potency, µM (doses to about 57.5 µM), actives largely listed as inhibitors | actives 0.007% (n = 270,000)
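Compounds were pin-transferred into ATP buffer (35 uM final), then GALK plus galactose (5 nM, 100 uM final) was added. After 1 h at room temperature, Kinase-Glo Plus was added and luminescence read after 10 min.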
Numbers stand for hits; n = inactive; u = inconclusive; x = no result shown; [ ] = remark or other dose. Rows were chosen to be rich in hits. Some 3% of all compounds tested hit in one or more screens of this group. Calls come from the whole dose curve; as a rule, active = well fitted curve in the direction sought with a large enough effect; inconclusive = small, poorly fitted or top-dose-only effect, or another doubt; inactive = no such curve, though single readings can be large; an effect the other way counts as inactive or inconclusive.

SMILES	Nrf2 ARE act	Nrf2 inh	TrxR1 inh	A549 tox	TrxR1 substrate	GALK inh
CCOc1ccccc1NC(=O)Cn1cnc2sc(C)c(S(=O)(=O)N3CCC(C)CC3)c2c1=O	n	n[9.27 µM]	n	n	n	x
Cc1cccc(N2CCN(C(=O)CCC(=O)N3CC(C)Oc4ccccc43)CC2)c1C (stereo not given)	n	18µM	n	n	n	x
CCOc1ccc(C(=O)Nc2nc3ccccc3[nH]2)cc1OCC	n	10µM	n	n	n	n
O=C(Nc1cccc(F)c1)c1ccco1	10µM	n	n	n	n	n
Cc1cccc(OCCOc2ccccc2C=C(C#N)C#N)c1	n[9.22 µM]	n	2.82µM	n	n	n
CCCS(=O)(=O)c1c(S(=O)(=O)CCC)c2c(N)cccn2c1C(=O)OC	n[9.22 µM]	n	7.94µM	n	n	n
Cn1nc(-c2ccccn2)nc2c(=O)n(C)c(=O)nc1-2	n	3.66µM	u	3.26µM	35.5µM	1µM
O=C(CSc1cccc[n+]1[O-])Nc1cc([N+](=O)[O-])ccc1Cl	10µM	n	n	n	n	n
O=C(/C=C/c1ccco1)NCC(=O)N/N=C/c1ccccc1[N+](=O)[O-]	11.2µM	n	44.7µM	u	n	n
COc1ccc(CNC(=O)c2cccn2-c2nnc(N3CCCCC3)s2)c(OC)c1	n	u	n	n	n	x
CCc1cc2c(NCC(=O)O)ncnc2s1	n	n	n	n	n	n
O=C(Nc1ccccc1N1CCOCC1)c1ccccc1NS(=O)(=O)c1ccc(F)c(F)c1	n	21µM	n	n	n	n
CN(Cc1ccccc1)C(=O)c1nc[nH]c1C(=O)N1CCc2ccccc2C1	n	n	39.8µM	n	n	x
O=C(Nc1ccc(Cc2ccncc2)cc1)C1CC1	n	n	n	n	n	n
Cc1ccc(-c2cc(C(=O)N/N=C/c3ccccc3O)n[nH]2)o1	n	n	n	n	n	n
Cc1ccc(-c2ccc(NC(=O)C3C4C=CC(C4)C3C(=O)O)cc2)o1 (stereo not given)	n	u	22µM	x	n	n
CCCCOc1ccc(CNC(=O)c2cnc3sc(N4CCOCC4)nn3c2=O)cc1	n	u	n	n	n	x
Cc1ccc(C(=O)NCC(c2ccc(Cl)cc2)N2CCCCC2)cc1 (stereo not given)	n	n	n	n	n	x
CCOc1cc(C=C(C(=O)OC)C(=O)OC)ccc1OCc1ccc([N+](=O)[O-])cc1	n	18.4µM	n	u	n	n
CC(=O)c1ccccc1Oc1cc(NN2CCCCC2)c([N+](=O)[O-])cc1[N+](=O)[O-]	n	26µM	n	n	n	x
Cc1nc2cc(Cl)c(Cl)cc2n1CCCO	n	n	n	n	n	n
Cc1ccc(NC(=O)CSc2nnc(COc3ccc(Cl)cc3)o2)cc1	n	n	n	n	n	x
COc1ccc(OCCn2c(C(C)Oc3ccccc3)nc3ccccc32)cc1 (stereo not given)	n	u	n	n	n	x
CN(CC(=O)Nc1ccc(Cl)c(C(F)(F)F)c1)C(=O)C1CCN(C(=O)c2ccc(Cl)cc2)CC1	n	23.1µM	n	u	n	x
CN(Cc1ccccc1C#N)S(=O)(=O)c1cccs1	n	n	n	n	n	n
SMILES	Nrf2 ARE act	Nrf2 inh	TrxR1 inh	A549 tox	TrxR1 substrate	GALK inh
COc1ccc(CCNc2oc(Cc3cccc4ccccc34)nc2C#N)cc1OC	n	20.6µM	n	n	n	n
O=C(CSc1nc2ccccc2n1S(=O)(=O)c1cccc([N+](=O)[O-])c1)NCCc1ccccc1	n	18µM	n	u	n	x
CCOc1ccc(CN(C)C(=O)[C@H](Cc2ccccc2)NC(=O)OCc2ccccc2)cc1OC	n	21µM	n	u	n	n
Cc1cc(-c2ccc(S(=O)(=O)Nc3ccc(Cl)cc3C)cc2)on1	n	21µM	n	n	n	x
O=C(NC1CCCC1)c1sc(=S)n2c1[nH]c(=O)c1ccccc12	n	16.4µM	n	u	n	n
CCCCN(C)c1nc(-c2ccco2)c2c(c1C#N)CC(C)(C)OC2	u	u	3.55µM	n	n	n
COC(=O)c1ccc(NC(=O)c2ccc(CN3CCOCC3)cc2)cc1	n	9.2µM	n	n	n	n
CCOc1ccc(CCNC(=O)CCc2cn(Cc3ccc(F)cc3)c3ccccc23)cc1	n	n	n	n	n	x
CSc1nc2sc3c(c2c(=O)n1-c1ccc(C)c(Cl)c1)CCN(C(C)=O)C3	n	n[9.27 µM]	n	n	n[2.29 µM]	x
CN(C)NC1=CC(=[N+]2CCCC2)CC(C)(C)C1	n	n	n	n	n	n
COc1ccc(CN(C)C(=O)c2cccc(S(=O)(=O)N3CCN(c4ccccc4)CC3)c2)c(OC)c1OC	n	10.3µM	n	n	n	x
C[C@H]1O[C@@H](n2cc(F)c(=O)[nH]c2=O)[C@H](O)[C@H]1O	x	x	n	x	n	x
O=C(NCCc1ccc(Cl)cc1)c1ccc2c(c1)N(Cc1ccc(F)cc1Cl)C(=O)CS2	n	n[9.27 µM]	n	n	n	x
COC(=O)c1c(C)[nH]c(C(=O)/C=C/c2ccccc2)c1C	n	u	n	n	n	n
COc1ccc(-c2nnc(C)c3nocc23)cc1	n	n	20µM	n	n	n
COC(=O)c1ccc(N2CCC(c3cc(-c4ccc(OC)cc4)n[nH]3)CC2)c([N+](=O)[O-])c1	n	u	n	n	n	n
Cc1cc(Br)cn2c(Cc3ccccc3)c(-c3ccco3)nc12	10µM	x	x	x	x	x
CN1/C(=C\C=C2/SC(=S)NC2=O)C(C)(C)c2ccccc21	n	u	n	15µM	n	n
Cc1ccc(-c2onc(C)c2C)cc1S(=O)(=O)N1CCN(c2ccccc2F)CC1	n	u	n	n	n	x
C=CCCN(Cc1ccc(OC)cc1)S(=O)(=O)c1ccccc1Br	x	n	n	n	n	x
COc1ccc(/C=C/C(=O)NCc2cn(C)nc2C)cc1COc1ccc(Br)cc1	n	18.4µM	n	n	n	n
COc1cc(Nc2nc3c(S(=O)(=O)c4cccc(Cl)c4)nnn3c3ccsc23)cc(OC)c1	n	n	n	n	n	x
Cc1cc(NC(=O)c2c(F)cccc2Cl)n(-c2nc3ccccc3[nH]2)n1	n	15µM	n	n	n	n
CCc1cccc(C)c1NC(=O)Nc1csc2c1CCCC2	n	n	n	n	n	x
Cc1ccc(NC(=O)C2CCCN(c3ncnc4c3nc3n4CCCCC3)C2)cc1F (stereo not given)	n	u	n	n	n	x
